Measured values: the GenesisPotency data set
Hit rate of the full screen: of about 290,000 compounds, about 3,000 (1%) were called active. This is one part of a sample in which actives are shown more often than they occur. No stated cut-off is given here; in the data, active means inhibition mostly above about 36% (no sharp cut-off); inactive means mostly below about 34%.

molecular target: T1, Nucleotide-binding oligomerization domain-containing protein 1, Homo sapiens (UniProt Q9Y239); assay: inhibition of NOD1-driven NF-kB reporter – cell-based, luminescence, uHTS, primary screen (AID 1578)
T1 sequence (whole entry): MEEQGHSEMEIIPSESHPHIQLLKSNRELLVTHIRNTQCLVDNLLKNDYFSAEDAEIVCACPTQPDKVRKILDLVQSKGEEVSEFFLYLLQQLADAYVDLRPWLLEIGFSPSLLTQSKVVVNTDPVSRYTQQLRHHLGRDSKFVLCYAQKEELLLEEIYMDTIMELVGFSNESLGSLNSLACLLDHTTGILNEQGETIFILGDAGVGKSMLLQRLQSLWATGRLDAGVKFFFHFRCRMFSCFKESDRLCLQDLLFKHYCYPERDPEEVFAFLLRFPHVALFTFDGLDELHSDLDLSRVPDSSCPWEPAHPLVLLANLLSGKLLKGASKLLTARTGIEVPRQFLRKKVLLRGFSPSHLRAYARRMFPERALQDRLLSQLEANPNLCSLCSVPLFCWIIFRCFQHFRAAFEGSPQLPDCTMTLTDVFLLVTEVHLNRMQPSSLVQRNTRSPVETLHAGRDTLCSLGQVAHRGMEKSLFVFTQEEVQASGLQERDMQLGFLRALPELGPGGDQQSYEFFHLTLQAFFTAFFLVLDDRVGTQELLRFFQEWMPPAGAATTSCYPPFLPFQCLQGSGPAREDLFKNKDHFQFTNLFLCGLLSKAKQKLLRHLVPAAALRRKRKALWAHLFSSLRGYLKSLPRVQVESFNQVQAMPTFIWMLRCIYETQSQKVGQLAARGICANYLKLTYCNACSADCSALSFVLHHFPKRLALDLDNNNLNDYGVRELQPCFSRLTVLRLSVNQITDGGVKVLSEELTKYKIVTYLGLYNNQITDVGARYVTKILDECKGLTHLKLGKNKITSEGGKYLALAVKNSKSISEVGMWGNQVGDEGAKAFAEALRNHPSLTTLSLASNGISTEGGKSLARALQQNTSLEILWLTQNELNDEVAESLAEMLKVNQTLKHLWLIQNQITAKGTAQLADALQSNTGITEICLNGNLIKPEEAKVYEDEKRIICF

outcome, active:
COc1ccc2c(c1OC)C(=O)OC2Nc1nc(-c2ccccc2)cs1 (centres undefined), CCOc1ccccc1CNC(=O)Cn1nc(C)c2c(C)n(-c3ccc(C)cc3)nc2c1=O, CCc1nnc(NC(=O)c2ccc(Cl)c(S(=O)(=O)N3CCc4ccccc43)c2)s1, COc1ccc(NC(=O)Cn2nnc(-c3ccccc3NS(=O)(=O)c3ccc(OC)cc3)n2)cc1, Cc1nnc(SCC(=O)N2CCC(c3noc4ccc(F)cc34)CC2)s1, COc1cccc(C(=O)N/N=C(/c2ccccc2)c2ccccn2)c1, O=C(Cn1ncc(Cl)c(Cl)c1=O)N1CCc2ccccc21, CC(=O)c1ccc(N2CCN(S(=O)(=O)c3ccc4c(c3)CC(C)N4C(C)=O)CC2)cc1 (centres undefined), COc1ccccc1-c1cc(C(F)(F)F)nc(S(=O)(=O)CCCC(=O)Nc2cccnc2Cl)n1, Cc1ccc(NC(=O)C2=C(c3ccccc3)S(=O)(=O)CCS2(=O)=O)cc1, N#CC(c1cccc(Cl)c1)c1ccc2c(C(F)(F)F)cc(C(F)(F)F)nc2n1 (centres undefined), O=C(Nc1ccccc1)C1=C(c2ccccc2)S(=O)(=O)CCS1(=O)=O, O=C(Nc1nnc(-c2ccc3c(c2)OCCO3)o1)c1ccc(Cc2ccccc2)cc1, COc1ccc(CCNc2ncnc3sc(C)cc23)cc1OC.Cl, O=C(N/N=C(\c1ccccc1)c1cccnc1)c1cccc(F)c1, COc1ccc(-c2cc(C(F)(F)F)nc(S(=O)(=O)CCCC(=O)Nc3cccnc3Cl)n2)cc1OC, COc1ccc(CCNc2cc(N3CCN(C(=O)c4ccccc4F)CC3)ccc2[N+](=O)[O-])cc1OC, O=C(NC1CCCC1)c1sc(=S)n2c1[nH]c(=O)c1ccccc12, Cc1ccc(NC(=O)CSc2ncnc3ccccc23)cc1S(=O)(=O)N1CCOCC1, Cc1ccc(C(=O)CN2C(=O)c3ccccc3S2(=O)=O)cc1, COC(=O)c1ccc2c(c1)C(C)(C)C(/C=C/c1ccc(O)cc1)=[N+]2C.[I-], C=C1C(=O)O[C@@H]2C[C@@H](C)[C@@H]3C=CC(=O)[C@@]3(C)[C@@H](OC(C)=O)[C@H]12, O=C(NCc1cccs1)c1nc2c(nnn2Cc2ccccc2Cl)c(=O)[nH]1, CCCN(CC(=O)Nc1ccccc1C)C(=O)CCl, Cc1cc(C(=O)N/N=C/c2cc(Br)ccc2OC(=O)c2ccccc2)n[nH]1, CC(=O)Cn1ncc(Br)c(Br)c1=O, Cc1cccnc1Nc1nc(-c2ccccn2)cs1, O=S1(=O)C=C(Sc2nc3cc(Cl)ccc3o2)c2ccccc21, O=[N+]([O-])c1cc(S(=O)(=O)Nc2cccc(C(F)(F)F)c2)ccc1-n1nnc2ccccc21, Cc1ccc(C(=O)OCn2ncc(Cl)c(Cl)c2=O)cc1, CC(C)(C)c1ccc(-c2noc(CCC(=O)Nc3cccnc3)n2)cc1, Nc1ncc(Br)cc1S(=O)(=O)Nc1cc(C(F)(F)F)cc(C(F)(F)F)c1, CC1CCCCN1S(=O)(=O)c1ccc(C(=O)Nc2nnc(-c3ccccc3Cl)o2)cc1 (centres undefined), C/C(=N\NC(=O)C1COc2ccccc2O1)c1ccccn1 (centres undefined), CN(c1ccccc1)S(=O)(=O)c1cccc(NC(=O)c2cc(=O)c3ccccc3o2)c1, Cc1ccc(C(=O)NC2CCCc3c2cnn3-c2ccc(F)cc2F)cn1 (centres undefined), CC(C)c1noc2ncc(C(=O)c3cc(Cl)cc(Cl)c3O)cc12, CCc1ccc(CN(C)C(=O)c2cc(COc3cccc4cnccc34)on2)cc1, O=C(Nc1cc(S(=O)(=O)Nc2ccccc2Cl)ccc1O)c1cc2c(s1)CCCC2, COc1cccc(C(=O)c2sc(NC(C)C)nc2N)c1, CCCCn1c(SCC(=O)Nc2nnc(CC)s2)nc2c1c(=O)n(C)c(=O)n2C, O=[N+]([O-])c1ccc(N/N=C/c2sc(N3CCOCC3)nc2-c2ccccc2)c(S(=O)(=O)Nc2ccccc2Cl)c1, COc1ccc(NC(=O)/C(Cl)=C(/Cl)S(=O)Cc2ccc(Cl)cc2)cn1 (centres undefined), Brc1ccc2ncnc(NCc3cccnc3)c2c1, O=C(Nc1nc(-c2ccccc2)cs1)c1ccccc1NS(=O)(=O)c1ccc(F)cc1, Cc1cc(C(=O)CCl)c(C)n1CCc1ccc(F)cc1, O=C(Nc1nnc(-c2cccs2)o1)c1cccc(Oc2ccccc2)c1, COc1ccc(-c2cn[nH]c2-c2ccc(O)cc2O)cc1, NS(=O)(=O)c1ccc(Sc2nc3ccccc3s2)c([N+](=O)[O-])c1, COc1ccc(-c2cn[nH]c2-c2ccc(OC)cc2)cc1, Cc1ccc2[nH]c3c(N4CCc5ccccc5C4)ncnc3c2c1, COc1ccc(NC(=O)c2ccc(-c3ccccc3)cc2)cc1NS(=O)(=O)c1ccc(F)cc1, COc1ccc(-n2nnnc2S(=O)(=O)CC(=O)N2CCCCC2)cc1, Cc1csc2c(N3CCN(C(=S)Nc4ccc(C(F)(F)F)cc4)CC3)ncnc12, O=C(COc1ccc2c(-c3ccccc3)cc(=O)oc2c1)Nc1ccc(CCO)cc1, N=C1S/C(=C\c2ccc(-c3cccc(Cl)c3)o2)C(=O)N1c1nccs1, COC(=O)CCn1nnc(-c2ccc(C(C)C)cc2)n1, CNC(=O)COC(=O)c1ccccc1C(=O)c1ccc(Cl)c([N+](=O)[O-])c1, N#Cc1ccc(C(=O)Nc2nc(-c3cccs3)c(C(=O)C(F)(F)F)s2)cc1, O=C(CCl)N1c2ccccc2OCC1c1ccccc1 (centres undefined), CC1CCc2nc(N)c(C#N)c(-c3cccnc3)c2C1 (centres undefined), CS(=O)(=O)c1ccc(C(=O)OCc2nnc(-c3ccccc3)o2)cc1[N+](=O)[O-], COc1ccc(NC(=O)/C(Cl)=C(/Cl)S(=O)Cc2ccccc2Cl)cn1 (centres undefined), CC(=O)Oc1c(C)cc(Cl)cc1C(=O)Nc1ccc([N+](=O)[O-])cc1Cl, Cc1nc2sc(C(N)=O)c(N)c2c2c1CCCC2, Cc1ccc(OCC(=O)c2cc(C)n(Cc3cccs3)c2C)c([N+](=O)[O-])n1, CCCc1nc2c(=O)n(C)c(=O)nc-2n(C)n1, O=C(CSc1cccc2cccnc12)Nc1ccc(S(=O)(=O)N2CCOCC2)cc1, O=C(NC1CCCCC1)N1CCN(c2nc(-c3ccccc3)cs2)CC1, CC(=O)c1c(C)[nH]c(C(=O)COC(=O)c2cccc(S(=O)(=O)N(C)c3ccccc3)c2)c1C, Cc1ccc(S(=O)(=O)Nc2cccc3cccnc23)cc1, CC(C)(C)C1CCC2(CC1)C(C#N)=C(SCC(=O)Nc1ccccc1)NC(=O)C2C#N (centres undefined), Cc1sc2nc(CSc3ccccc3)nc(N3CCC(C(N)=O)CC3)c2c1C, COc1ccc(Cn2c(O)c(C=Nc3ccccc3C(=O)O)c3ccccc3c2=O)cc1, O=C(OCn1ncc(Cl)c(Cl)c1=O)c1cccc(C(F)(F)F)c1, O=C(CCl)N(c1ccccc1)c1c[nH]c2ccccc12, CCOC(=O)c1sc(NC(=O)CSc2n[nH]c(-c3ccccc3)n2)c(C#N)c1C, O=c1c(Cl)c(Cl)cnn1Cc1nnc(-c2ccccc2Br)o1, O=C(c1nnsc1S(=O)(=O)c1ccc(Cl)cc1)N1CCOCC1, COc1ccc(C(C(=O)NC2CCCCC2)N(C(=O)CCl)c2cccc(Cl)c2)cc1 (centres undefined), O=C(COC(=O)c1ccccc1C(=O)c1ccc(Cl)c([N+](=O)[O-])c1)NC1CC1, O=C(CCCc1nc(-c2ccc(Cl)cc2)no1)NC1CCCC1, C/C(=N\NC(=O)c1ccc(F)cc1)c1ccccn1, COc1ccc(CS(=O)/C(Cl)=C(/Cl)C(=O)Nc2ccc(OC)nc2)cc1 (centres undefined), Cc1nc2ccccc2c(C)c1C(=O)c1ccc(F)cc1.Cl, COc1ccc(Cc2nc3ccc(C(=O)N4CCN(C)C(C)C4)cc3o2)cc1OC (centres undefined), N#CC(C#N)=C(Nc1ccc(F)cc1)SCc1cccc(F)c1, O=c1c2cc(Br)ccc2nc(-c2cccc(C(F)(F)F)c2)n1O, Cc1sc2nc(SCc3ccc(C(=O)O)cc3)n(Cc3ccco3)c(=O)c2c1C, COc1ccc(N=C2NC(=O)/C(=C/c3ccc(O)c(OC)c3)S2)cc1, CC(=O)n1cc(N(C(=O)CCl)c2ccccc2)c2ccccc21, O=C(Nc1ccc(Cl)cn1)C1CCN(c2ncnc3c2nc2n3CCCCC2)CC1, C/C(=N\NC(=O)C(c1ccccc1)c1ccccc1)c1ccccn1, OCCCNc1nccc(-c2cc(Nc3cccc(Cl)c3)ncn2)n1, Cc1ccc(C(=O)Sc2cccccc2=O)cc1, O=C(/C=C/c1ccco1)Oc1cc(Br)cc(/C=N/NC(=O)c2ccccc2O)c1, O=C1NC(=O)/C(=C\c2ccccc2Oc2ccc(F)c(F)c2)S1, Cc1cc(NC(=O)c2cccs2)n(-c2nc3ccccc3[nH]2)n1, CCc1ccc(N(CC)c2ncnc3nc[nH]c23)cc1, O=C(NCc1cccnc1)/C(=C/c1ccc(-c2cccc(Cl)c2)o1)S(=O)(=O)c1ccccc1, O=C(Nc1ccccc1C(=O)O)c1cc(S(=O)(=O)N2CCCCC2)c(Cl)cc1Cl, Cc1sc2ncnc(Sc3nnnn3-c3ccc(Cl)cc3)c2c1C, O=C(NCc1cccnc1)/C(=C\c1ccc(-c2cccc(Cl)c2)o1)S(=O)(=O)c1ccccc1, C=CCSc1nc2ccccc2n1C(=O)/C=C/c1ccc(OC)c(OC)c1, CCOc1cccc(-c2c(C(=O)N/N=C(\C)c3ccccn3)nnn2-c2nonc2N)c1, Cc1ccc(N(Cc2cc(=O)[nH]c3ccccc23)C(=O)CCl)cc1, Cc1c(C(C)NC(=O)c2cc(COc3cccc4cnccc34)on2)cnn1C (centres undefined), CN(C)c1ccc(C(=O)Nc2nnc(-c3ccc(Cl)cc3)o2)cc1, O=C(OCn1ncc(Br)c(Br)c1=O)c1ccc(F)cc1
